From PubChem BioAssay
Compounds with a hit are over-represented: about 32% of the library has one in this group of screens.
PostGolgi ctrl – yeast control strain growth, post-Golgi counter-screen; 98,000 compounds, 5% hits; efflux-deficient yeast background strain, growth absorbance A615, 16 h; inhibition, % at 10 µM; AID 738
PostGolgi yeast – growth inhibition of a yeast mutant, post-Golgi transport screen; 98,000 compounds, 0.9% hits; post-Golgi transport phenotypic cell assay; inhibition, % at 10 µM; AID 739;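 note: yeast cells grown in 1536-well plates; yeast grown about 18 h at 30C before absorbance read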
CYP2C19 activ – cytochrome P450 2C19 (human) activation; activation factor at 5 µM; 96,000 tested, under 10 active; recombinant CYP2C19, luciferin-H EGE luminescence; stronger effect = higher value; 0 = fully inhibited enzyme, 1 = untreated enzyme;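 active = activation factor of at least 2 at 5 µM in the primary screen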
Target sequence (P33261 whole entry, looked up): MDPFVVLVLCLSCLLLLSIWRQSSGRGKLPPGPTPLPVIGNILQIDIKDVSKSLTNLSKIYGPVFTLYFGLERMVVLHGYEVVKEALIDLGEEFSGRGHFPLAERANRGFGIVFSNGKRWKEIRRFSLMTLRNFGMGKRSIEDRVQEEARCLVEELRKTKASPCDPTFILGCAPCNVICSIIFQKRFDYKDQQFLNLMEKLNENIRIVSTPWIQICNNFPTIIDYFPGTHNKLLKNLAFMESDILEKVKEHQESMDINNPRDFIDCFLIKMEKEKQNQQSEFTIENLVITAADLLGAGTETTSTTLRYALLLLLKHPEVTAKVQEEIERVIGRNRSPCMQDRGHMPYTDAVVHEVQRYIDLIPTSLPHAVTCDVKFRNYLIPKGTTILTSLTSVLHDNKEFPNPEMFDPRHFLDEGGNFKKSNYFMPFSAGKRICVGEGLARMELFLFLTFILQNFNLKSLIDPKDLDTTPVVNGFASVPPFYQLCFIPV
CYP2C19 inh – human CYP2C19 inhibition. inhibition, % at 5 µM. AID 778. P33261. CYP2C19 Supersomes, luciferin-H EGE luminescence, 30 min. 96,000 compounds, 21% hits;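 active = CYP2C19 inhibition above a set limit at 5 µM in the primary screen, cut at about 50% in these data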
CYP2C9 act – activators of human CYP2C9; P11712; recombinant CYP2C9, luciferin-H conversion, luminescence; stronger effect = higher value; factor 1 = untreated enzyme, 0 = blocked; activation factor at 5 µM; 96,000 compounds, 1.4% hits;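 active = activation factor of 2 or more for CYP2C9 at a 5 µM dose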
CYP2C9 inh – human CYP2C9 inhibition; AID 777; CYP2C9 Supersomes, luciferin-H conversion, luminescence; inhibition, % at 5 µM; 96,000 compounds, 20% hits;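 active = blocking of liver enzyme CYP2C9 beyond about 50% at 5 µM, limit read from the data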
Of the large screens only hits and unclear results are named; the others gave an inactive call. Cut-off read from the data, not from the text of the source, unless noted: active = inhibition above about 30%; inactive = the rest.

CC(C)(C)C(=O)NCCCc1nc2ccccc2n1CCCOc1ccc(Cl)cc1	CYP2C9 inh 84
Cc1cc(C)c2nc(N3CCCN(C(=O)c4ccco4)CC3)c(C#N)cc2c1	CYP2C19 inh 73, CYP2C9 inh 87
CSCC[C@H](NC(=O)Nc1ccc(C)cc1C)C(=O)O	none
O=[N+]([O-])c1ccc(N2N=C(c3ccco3)CC2c2ccccc2)cc1 (centres undefined)	PostGolgi ctrl 31, CYP2C9 inh 78
CCn1c(COc2ccc(Cl)c(C)c2)nnc1SCC(=O)N1CCCC1	none
Cc1[nH]nc2c1C(c1ccc(OC(=O)c3ccco3)cc1)C(C#N)=C(N)O2 (centres undefined)	CYP2C9 inh 58.0
O=c1c2ccccc2nnn1CSc1ccc2c(c1)OCCO2	CYP2C19 inh 94.4, CYP2C9 inh 54.7
Cc1ccc(NC(=O)C(C)c2ccc(-c3ccccc3)c(F)c2)cc1 (centres undefined)	CYP2C9 inh 96
O=C1c2ccccc2C(Nc2ccc3c(c2)OCCO3)N1c1ccc(Cl)cn1 (centres undefined)	PostGolgi ctrl 35
COc1cccc(OCC(O)CN2CCOCC2)c1 (centres undefined)	none
N#C/C(=C\c1cccc(Cl)c1)c1n[nH]c(Cn2cncn2)n1	CYP2C9 inh 52
COc1cc(-c2nc(-c3ccc4c(c3)-c3ccccc3S4(=O)=O)c(-c3ccccc3)[nH]2)cc(OC)c1OC	none
CCOc1ccccc1-n1c(SCC(=O)N(CC)CC)nnc1-c1ccccn1	PostGolgi ctrl 40
CN(C(=O)c1ccc(Cl)cc1)C1=CCCCC1CCC#N (centres undefined)	CYP2C19 inh 64
CCCCCC(=O)Nc1cccc(-c2nc3ncccc3o2)c1	none
CCOC(=O)CN1C(=O)C(O)(CC(=O)c2cccc(OC)c2)c2ccccc21 (centres undefined)	CYP2C19 inh 63
CCCNS(=O)(=O)c1ccc(CCC(=O)Nc2ccc3c(c2)OCO3)cc1	CYP2C19 inh 95, CYP2C9 inh 82
CN(C)S(=O)(=O)N1CCC(Cc2ccccc2)CC1	none (no result: CYP2C19 activ, CYP2C19 inh, CYP2C9 act, CYP2C9 inh)
CCc1nc(SCC(=O)NNC(=O)C2CCCCC2)c2ccccc2n1	none
COc1ccc(C2CC(C(F)(F)F)n3nc(C(=O)O)c(Br)c3N2)cc1 (centres undefined)	none
COc1ccc(CNC(=O)CCc2c(C)nc3ncnn3c2C)cc1	none
Cc1cccc(OCCCC(=O)Nc2ccccc2C(F)(F)F)c1	none
O=C(COC(=O)CC1CCCC1)Nc1cc2c(cc1Cl)C(=O)c1ccccc1C2=O	CYP2C19 inh 61
CCOc1ccccc1NC(=O)N1CCC(C(=O)c2ccc(F)cc2)CC1	CYP2C19 inh 83.1, CYP2C9 act 2.5
CC(=O)c1cccc(NS(=O)(=O)c2cc(OCC(N)=O)c(C)cc2Cl)c1	none
Cc1sc2nc(CN(C(=O)c3cccs3)C3CCCC3)[nH]c(=O)c2c1C	PostGolgi ctrl 34, CYP2C9 inh 74
COC(=O)c1ccc(CSc2nc(-c3ccccc3)cs2)o1	CYP2C9 inh 56.3
Cn1c(SCC(=O)c2ccc3c(c2)Cc2ccccc2-3)nnc1-c1ccccc1	none
CCOC(=O)C1CCN(C(c2cc3c(C)ccc(C)c3[nH]c2=O)c2nnnn2C2CCCCC2)CC1 (centres undefined)	PostGolgi ctrl 30
COc1cccc(OC)c1C(=O)Nc1ccc2c3c(cccc13)CC2	none (no result: CYP2C19 activ, CYP2C19 inh, CYP2C9 act, CYP2C9 inh)
COC(=O)C1CCN(C(=O)CCCOc2ccccc2)CC1	CYP2C19 inh 87
CSc1nc2ccccc2n1CC(=O)Nc1cc(C(F)(F)F)ccc1N1CCOCC1	CYP2C19 inh 87.4, CYP2C9 inh 96.6
CC(=O)N1N=C(c2ccncc2)OC12CCCCC2	CYP2C19 inh 88, CYP2C9 inh 55
Cc1ccc(C=Nc2ccc(N(C)C)cc2)o1	CYP2C19 inh 52.5
COc1ccc(OC2C(=O)N(Cc3ccc4c(c3)OCO4)C2c2sccc2C)cc1 (centres undefined)	CYP2C19 inh 74, CYP2C9 inh 69
O=C(OCn1ncc(Br)c(Br)c1=O)c1ccccc1Cl	PostGolgi ctrl 34.3, PostGolgi yeast 107.5, CYP2C19 inh 56.6
CCN(CC)S(=O)(=O)c1ccc(N2CCN(S(=O)(=O)c3ccc4c(c3)OCCO4)CC2)nc1	none
O=C(O)c1nn(-c2ccccc2)ccc1=O	none
Cc1ccc2nc(SCC(=O)NCc3ccco3)c(C#N)cc2c1	none
COc1cc(CNC2CCCCCC2)cc(OC)c1OC	none
OC(CN1CCN(c2ccccn2)CC1)Cn1c2ccc(Cl)cc2c2cc(Cl)ccc21 (centres undefined)	PostGolgi ctrl 97, PostGolgi yeast 97
Cc1cc(C)n(C(=O)c2ccncc2)n1	none
Cc1nc2scc(-c3ccccc3)c2c(=O)n1/N=C/c1ccco1	none
CCOc1cc(C(=S)N2CCC(O)CC2)ccc1OS(=O)(=O)c1ccc(Br)cc1	CYP2C19 inh 86.7, CYP2C9 inh 67.5
O=C(C1CCCN(Cc2ccccc2)C1)N1CCc2ccccc2C1 (centres undefined)	none
CCNC(=O)/C=C1\NC(C)(C)Cc2c1ccc1ccccc21	CYP2C19 inh 83, CYP2C9 inh 90
O=C(CSc1nc(Cc2ccccc2)nc2ccccc12)Nc1ccc2c(c1)OCCO2	none
COc1ccc(N2CCN(CCNC(=O)CCNS(=O)(=O)c3cccs3)CC2)cc1	none
Cc1nn(C)cc1CNC(=O)Nc1ccc(Cl)c(Cl)c1	none
Cn1nnnc1SCc1nnc(-c2ccc(Cl)cc2)o1	CYP2C19 inh 78
Cc1noc(C)c1S(=O)(=O)N1CCCC(C(=O)N2CCc3ccccc3C2)C1 (centres undefined)	CYP2C19 inh 73.6
COc1ccc(CNC(=O)Oc2ccccc2)cc1Cl	CYP2C19 inh 62.9, CYP2C9 act 2.4
O=C(COC(=O)c1ccc(S(=O)(=O)N2CCCC2)cc1)NCc1ccc(Cl)cc1	CYP2C9 inh 54.0
C=CCN1C(=O)/C(=C/c2ccc(N(C)C)cc2)S/C1=N\c1nnc(CC)s1	none
CCOc1cc(NC(=O)c2cnccn2)c(OCC)cc1NC(=O)c1ccc(OC)cc1	none (no result: PostGolgi ctrl, PostGolgi yeast)
O=C1C2ON(c3ccccc3)C(c3cccnc3)C2C(=O)N1Cc1ccccc1 (centres undefined)	CYP2C19 inh 100, CYP2C9 inh 88
CCC(=O)OC1c2ccccc2C(=O)N1Cc1ccccc1 (centres undefined)	CYP2C19 inh 62
COc1ccc(NC(=O)C(=O)N/N=C/c2cc(C)n(-c3cccc(Cl)c3Cl)c2C)c(OC)c1	CYP2C19 inh 72
COc1ccc(-c2nn(CC(=O)Nc3ccc(Cl)c(Cl)c3)c(=O)c3ccccc23)cc1	PostGolgi ctrl 32, CYP2C9 inh 87
O=C(O)CCCC(=O)Nc1ccccc1Br	none
O=C(CN(Cc1cccs1)C(=O)CN1C(=O)COc2ccccc21)NCc1ccco1	none
CCN(CC)C(=O)Nc1ccccc1C	none
Nc1nncn1C(=O)CCCN1C(=O)c2ccccc2C1=O	none
Cc1ccc(C(=O)Cn2cnc3ccccc3c2=O)cc1C	none
Oc1c(C(Nc2ccccn2)c2ccccn2)ccc2cccnc12 (centres undefined)	CYP2C9 inh 67.0
CC(C)c1cc(-c2n[nH]c(=S)n2Cc2ccccc2)cs1	none
